The values that follow come from PubChem BioAssay AID2734 (National Center for Advancing Translational Sciences (NCATS), 2010).

Results filed as inconclusive are left out. Where a call stands in place of a potency, no number is given. Activity calls are given as the source filed them. Calls come from the whole dose curve; as a rule, active = well fitted inhibition curve with a large enough effect; inconclusive = small, poorly fitted or top-dose-only effect, or effect the other way; inactive = no such curve, though single readings can be large or run the other way.

The assay in a line: High Content Assay for Compounds that inhibit the Assembly of the Perinucleolar Compartment: DNA Intercalation/PicoGreen Displacement Assay. The conditions noted are these: fluorescence (intercalation counter-screen); series mostly up to 57.1 µM. The text has this:
High Content Assay for Compounds that inhibit the Assembly of the Perinucleolar Compartment
NIH Chemical Genomics Center [NCGC]
NIH Molecular Libraries Probe Centers Network [MLPCN]
Assay Submitter (PI): Sui Huang, Northwestern University, Feinberg School of Medicine, Cell and Molecular Biology, Chicago, Illinois.
The perinucleolar compartment (PNC) is a non-membrane-bound nuclear subdomain that is associated with but structurally distinct from the nucleolus. The PNC is a heritable trait, in which the number of PNCs per cell in daughter cells often mimics that of their mother cells. The PNC is heterogeneous in shape, is stable through interphase, disassembles during mitosis, and reassembles in early G1. The PNC is concentrated with newly synthesized RNA polymerase III (pol III) RNAs (MRP RNA, RNAse P H1 RNA, hY RNAs[hY1, 2, 5], Alu RNA, and SRP [7SL] RNA) and RNA binding proteins (nucleolin, PTB, CUG-BP, KSRP, Raver1, Raver2, and Rod).
Extensive in vitro studies have shown that the PNC is unique to tumor cells and preferentially forms in tumor cells derived from solid tissues. Examination of cancer cell lines from various origins and malignant capacities has shown that PNC prevalence correlates with the malignancy of tumors and has the potential to be developed as a pan-cancer prognostic marker.
Although the PNC is associated with a DNA locus and a handful of components have been identified, much remains to be investigated regarding the structure and function of the PNC and its mechanistic link to cancer. We have previously shown that PNC prevalence reduction is a valid strategy to identify compounds that can be used to study the structure and function of the PNC. It is necessary, however, to create a screening platform that is able to test a large number of compounds in an automated fashion. Here we report the development and robustness of an automated whole-cell phenotypic image-based screening assay that is capable of identifying such compounds.
Therefore, we conducted a DNA intercalation/displacement assay on the lead candidates in order to exclude compounds with this mechanism of action. PicoGreen is a DNA intercalator that becomes excitable at 488 nm and emits at 520 nm when bound to DNA. Compounds which displace the dye will decrease fluorescence intensity and were considered DNA intercalators/displacers. In order to rule out potential fluorescence artifacts, a measurement of compound plus DNA only was also calculated.
1. A supercoiled plasmid (pBR322) was diluted to 200 ng/ml in TE and 2 ul was dispensed into 1536 well black plates Multidrop Combi.(ThermoFisher).
2. Followup compounds dissolved in 100% DMSO were transferred using a pintool (23 nl).
3. Compounds were incubated in the presence of DNA for 30 minutes at room temperature.
4. A baseline signal was measured using an Envision PMT based plate reader using a 488 nm excitation filter and a 520 nm emission filter.
5. The PicoGreen dye (Invitrogen) was diluted in TE and 2 ul/well was dispensed to the 1536 well plate using a Multidrop Combi.
6. Plates were incubated at 37 C for 10 minutes prior to being read on the envision plate reader. 100 ng/ml of Propidium Iodide was used as the positive intercalation control.
In general terms: The purpose of a counterscreen is to sort out artefacts and off-target activity.
For the molecule `CCCNC1=C(N(C(C)=O)c2cccc(F)c2)C(=O)c2ccccc2C1=O`, the Potency result is “inactive”.

As for `CSc1nnc2c3ccccc3n(CCc3ccccc3)c2n1`, the Potency entry is “inactive”. Consider `CC(=O)/C(C#N)=C1\NC(=O)C(Cc2ccc(C)c(C)c2)S1` (configuration not stated), for which the Potency result was “inactive”. For the molecule `CC(=O)Nc1ccc(S(=O)(=O)Oc2ccc3c(c2)C(C)=CC(C)(C)N3)cc1`, the Potency result is “inactive”. The result for `CCOC(=O)NC1(Nc2ccc(C)cc2)Oc2ccccc2O1` reads “inactive”; that for `CC(/C=C/c1ccccc1)=N/NC(=O)c1cc([N+](=O)[O-])cc([N+](=O)[O-])c1`, “inactive”. Next, `C/C(=N/OCO/N=C(/C)c1ccc(F)cc1)c1ccc(F)cc1`: “inactive”; `O=C1C(=O)c2ccc(-c3ccccc3)cc2-c2ccccc21`: 4.47 µM (active); `CCOC(=O)c1c(NC(=O)c2c(-c3ccccc3)noc2C)sc(C)c1-c1ccccc1`: “inactive”. As to `O=c1[nH]cnc2c1C(c1ccccc1[N+](=O)[O-])c1c(nc[nH]c1=O)O2`, the Potency result was “inactive”. As for `Cc1ccccc1C(=O)NNC(=S)Nc1cccc(C(F)(F)F)c1`, the Potency entry is “inactive”.

As to `CCN(CC)C(=S)SSC(=S)N(CC)CC`, the Potency entry is “inactive”. Take `Nc1cccc(-c2nc3ccc(N)cc3s2)c1`: the Potency entry is “inactive”. The result for `CSc1nc(-c2ccc(C)cc2)nc(C(Cl)Cl)n1` reads “inactive”; that for `Nc1ccc2c(c1)C(=O)C(=O)c1ccccc1-2`, 12.6 µM (active). Next, `O=C1C(=Cc2cccs2)C(=O)c2ccccc21`: “inactive”; `CCOC(=O)CSc1nc2c(sc3ccc([N+](=O)[O-])cc32)c(=O)n1Cc1ccco1`: “inactive”; `O=C(Nc1cccnc1)c1cccs1`: “inactive”. The result for `O=[N+]([O-])c1cc(/C=N/Nc2nc3ccccc3[nH]2)c(O)cc1O` reads 22.4 µM (active); that for `Cc1ccc(Cl)cc1N(CC(=O)N1CCCCCC1)S(C)(=O)=O`, “inactive”.

On to `Cc1cc(=O)[nH]c(N=N/C(=N/Nc2ccccc2C)c2ccccc2)n1`, for which the Potency was 2 µM (active). For the molecule `O=C1C(Nc2ccccc2)=C/C(=N/S(=O)(=O)c2cccs2)c2ccccc21`, the Potency is 2.82 µM (active). The result for `Cc1cc(C)c(S(=O)(=O)/N=C2/C=C(Sc3ncn[nH]3)C(=O)c3ccccc32)cc1C` reads 12.6 µM (active); that for `O=C(Nc1ccc(NC(=O)C2CC2)cn1)c1ccccc1Cl`, “inactive”; that for `COC(=O)c1ccc(CSc2ccccc2C)o1`, “inactive”. The result for `Cc1ccc(NC2=C/C(=N/S(=O)(=O)c3cccs3)c3ccccc3C2=O)cc1` reads 3.55 µM (active). Turning to `CCN(CC)c1ccc(N=Cc2ccccc2[N+](=O)[O-])cc1`, the Potency is 3.16 µM (active).
